Sampled rows, rich in hits. Any-hit rate of the full collection: about 19%.
TDP1 cell noCPT = qHTS for Inhibitors of human tyrosyl-DNA phosphodiesterase 1 (TDP1): qHTS in cells in absence of CPT | 15% of 420,000 active | AID 686978, 2013 | DT40 Tdp1-/- hTDP1 cells, no CPT, ATP luminescence, 48 h | Potency, µM (top dose mostly 46.2 µM), inactives show at the highest dose activity change, negative = growth inhibition, actives largely listed as inhibitors; further: potency means the concentration at half of the fitted maximal effect; nearly all actives have a fitted effect of over 55% in size
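Growth kinetics read by CellTiter-Glo luminescence after ≥48 hr at 37 °C. Cells: DT40 Tdp1-/- stably carrying human TDP1, 400 per well, compound exposure in the absence of CPT (DMSO vehicle).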
ELG1 DNA repair = inhibitors of ELG1-dependent DNA repair in HEK293T cells; 2.3% of 330,000 active; Potency, µM (doses to about 46.1 µM), for inactives: at the highest dose activity change, negative = inhibition, most hits filed as inhibitors; HEK293T ELG1-luciferase reporter, luminescence, 16 h; DNA damage induced by 5-fluorouridine; AID 504467; further: potency means the concentration at half of the fitted maximal effect; nearly all actives have a fitted effect of over 55% in size
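Overnight (16 hr) co-exposure of 2,000 cells/well to 5-fluorouridine and compound at 37 °C preceded detection. Luciferase was quantified via ONE-Glo luminescence; loss of signal denotes inhibition.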
IL-1B inflam inh = inflammasome signaling inhibition, IL-1 beta readout; activity change, % at 57.5 µM; 4.7% of 360,000 active; THP-1 LPS/ATP IL-1B secretion, AlphaLISA, 16 h; hits give low values; in the data active means activity change below about -50%; inconclusive means mostly about -30% to -49%
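THP-1 cells pretreated 1 hr with compounds (up to 57.5 uM final), then stimulated with LPS (250 ng/mL final) plus ATP (1.25 mM final); secreted IL-1B measured by AlphaLISA after 16 hr, decreased signal indicating inhibition.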
DT40 TDP1 CPT = growth inhibition of DT40 Tdp1-/-;hTDP1 cells with camptothecin (screen for TDP1 inhibitors) | chicken DT40 Tdp1-/-;hTDP1 cells + 20 nM CPT, ATP luminescence, 48 h | Potency, µM (titrated, usually from 46.2 µM), inactives show top-dose activity change, negative = growth inhibition, usual class: inhibitors | 12% of 420,000 active | AID 686979; further: potency means the concentration at half of the fitted maximal effect; nearly all actives have a fitted effect of over 55% in size
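Chicken DT40 Tdp1-/- cells stably complemented with human TDP1 were seeded at 400 cells/well in medium containing 20 nM camptothecin, exposed to pin-transferred compounds, and grown at 37 °C for at least 48 hr. Viability was read as ATP luminescence.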
HT1080 IDH1KD tx = toxicity to HT-1080 IDH1 knockdown cells (counter line); HT-1080 IDH1 knockdown viability, ATP luminescence, 48 h; Potency, µM (titrated, usually from 46.1 µM), inactives show top-dose activity, negative = toxicity, usual class: cytotoxic; 2% of 360,000 active;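 further: potency means the concentration at half of the fitted maximal effect; 0% = DMSO wells and -100% = cell-free medium wells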
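Knockdown cells (IDH1KD HT-1080) received compounds 2 h after plating at 750 cells/well and were kept 48 h at 37 °C in 5% FBS RPMI. A CellTiter-Glo luminescence read gave % activity for curve fitting.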
HT1080-NT tox = kills 2HG-producing HT-1080-NT fibrosarcoma cells; 1.6% of 360,000 active; HT-1080-NT fibrosarcoma viability, CellTiter-Glo ATP luminescence, 48 h; AID 686970; Potency, µM (doses to about 46.1 µM), for the others: at the top dose activity, negative = less viability, usual class: cytotoxic;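 further: NT is the 2HG producing partner of a matched IDH1 knockdown line; potency means the concentration at half of the fitted maximal effect; 0% = DMSO-treated cells and -100% = media-only wells without cells; nearly all actives have a fitted effect of over 55% in size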
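Compounds were tested in concentration-response format on HT-1080-NT cells for 48 hours at 37 degrees C. Cell viability came from CellTiter-Glo luminescence; curves were classified by r2, response magnitude and activity.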
* = called active by the depositor; ? = inconclusive; nt = no result given; [ ] = dose if it differs, or a comment. Unless noted, the call rests on the fitted dose curve; in most records, active means well fitted curve in the direction sought with a large enough effect; inconclusive means small, poorly fitted or top-dose-only effect, or another doubt; inactive means no such curve, though single readings can be large; an effect the other way counts as inactive or inconclusive. Unless noted, on the % scale 0 is the no-effect control and ±100 the full control effect.

SMILES	TDP1 cell noCPT	ELG1 DNA repair	IL-1B inflam inh	DT40 TDP1 CPT	HT1080 IDH1KD tx	HT1080-NT tox
COc1cc(/C=C/C(=O)OCC(=O)N(C)CC(=O)Nc2ccc(F)cc2)ccc1OC(F)F	-21%	-19%	15	9%	3%	-4%[9.24 µM]
O=C1NC[C@H](Cc2ccccc2)N(C[C@H]2CCCN2C[C@H](Cc2ccccc2)N2C[C@H](Cc3ccc(O)cc3)N(CCc3ccccc3)C(=O)C2=O)C1=O	?	nt	-52*	?	?	-23%
CC1=C(C#N)C(NC(=O)c2ccccc2)(C(F)(F)F)C(=O)N1 (configuration not stated)	-3%	nt	nt	-16%	nt	nt
CCn1c(C)c(C)c2cc(C(=O)NCc3ccc(OC)cc3OC)ccc21	15µM*	nt	nt	18µM*	nt	nt
COC(=O)C1NC(=O)N2C(C(=O)OC)C(C)(C)S[C@H]12 (some centres not stated)	0%	nt	44	-4%	11%	13%
C[C@@H]1CN([C@H](C)CO)C(=O)c2cc(NC(=O)Nc3ccc(C(F)(F)F)cc3)ccc2O[C@H]1CN(C)S(=O)(=O)c1ccc(Cl)cc1	5.8µM*	?	0	5.2µM*	-22%	-25%
Cc1cccc(CS(=O)(=O)CC2Nc3ccc(C(=O)NCc4ccccc4Cl)cc3NC2=O)c1 (configuration not stated)	?	nt	nt	8.2µM*	nt	nt
COc1ccc2sc3cccc(NCCN(C)C)c3c(=O)c2c1	10µM*	nt	-7	13µM*	16µM*	16µM*
Cc1ccccc1NC1=C/C(=N\S(=O)(=O)c2ccc(C(=O)O)cc2)c2ccccc2C1=O	18µM*	12µM*	-90*	16µM*	23µM*	23µM*
COc1ccc(C(=O)Nc2nc3c(s2)CCCC3)cc1Cl	15µM*	nt	nt	?	nt	nt
C#CCN1C(=O)C(O)(CC(=O)c2ccc3c(c2)OCCO3)c2ccccc21 (configuration not stated)	23µM*	13%	9	?	8%	4%
CN1c2ccccc2C(C)(C)C12C=Nc1c(cc(N3CCOCC3)c3ccccc13)O2 (configuration not stated)	?	-4%	-5	?	-18%	-10%
COc1ccc(CNC(=O)CCc2c(C)c3ccc(OC)c(C)c3oc2=O)cc1OC	-23%	nt	nt	-27%	nt	nt
CCCNC(=O)Nc1ccc2c(c1)N(C)C(=O)c1ccccc1S2	?	-5%	-9	-25%	-13%	-9%
C[C@@H]1C(c2cccc(Cl)c2)=NN(c2ccccc2)[C@H]1C(=O)N1CCOC1=O	?	-24%	-78*	?	-13%	-9%
O=C(O)c1ccc(C(=O)c2cc([N+](=O)[O-])cc([N+](=O)[O-])c2)cc1	-15%	nt	4	-23%	1%	0%
C/C=C/c1ccc2oc(-c3ccc(O)cc3)c(C)c2c1	-8%[9.04 µM]	nt	nt	2%[9.04 µM]	nt	nt
COc1ccc(CCNc2nc(=S)[nH]c3cc(OC)c(OC)cc23)cc1OC	?	-4%	15	-29%	1%	-6%
Cc1ccc2cccc(Oc3ncnc4sc(C)c(C)c34)c2n1	?	2%	33	-22%	2%	19%
COc1cc(C(=O)Nc2c(C(=O)Nc3ccccc3F)oc3ccccc23)cc(OC)c1OC	4.1µM*	nt	nt	5.2µM*	nt	nt
Cn1nccc1C(=O)N1CCc2c([nH]c3ccccc23)C1c1ccc(F)cc1 (configuration not stated)	-7%	?	-12	-14%	-14%	0%
Cc1ccc(C2(C(F)(F)F)NC(=O)N3CCN=C3S2)cc1 (configuration not stated)	?	-20%	nt	21µM*	0%	0%
O=C(NCCc1c[nH]c2ccccc12)c1cc2sccc2n1Cc1ccccc1	21µM*	?	-15	23µM*	-8%	-6%
CCCN1C[C@@H](C)[C@@H](OC)CN(C)C(=O)c2ccc(NC(=O)c3cccc(F)c3)cc2OC[C@H]1C	-8%	nt	17	1%	5%	11%
OCCCCNCc1cc(Br)ccc1OCc1ccccc1	?	-10%	?	?	1%	-1%
SMILES	TDP1 cell noCPT	ELG1 DNA repair	IL-1B inflam inh	DT40 TDP1 CPT	HT1080 IDH1KD tx	HT1080-NT tox
Cc1ccccc1-c1cncnc1Nc1ccccc1	1%	nt	nt	3%	nt	nt
O=C(N/N=C/C=C/c1ccccc1)c1cccs1	-1%	?	0	-14%	7%	16%
Cc1ccc(C)c(OCc2cc(C(=O)N(C)Cc3nccs3)no2)c1	-14%	?	-16	-28%	9%	3%
COc1ccc2nc(N=Nc3ccc(N(C)C)cc3)sc2c1	?	?	-10	16µM*	-7%	1%
Cc1ccc2occ(CC(=O)Nc3ccc(Cl)c(C(F)(F)F)c3)c2c1	16µM*	nt	nt	21µM*	nt	nt
COc1ccc(-c2ccc(=O)n(CC(=O)Nc3ccc(N(C)C)cc3)n2)cc1	1%	nt	nt	1%	nt	nt
CCCCNc1nc2ccccc2c2nc(-c3ccccc3)nn12	21µM*	nt	nt	?	nt	nt
Cc1cccc(OCC(=O)Nc2cccc(-c3nnc(-c4ccccc4)o3)c2)c1C	?	-6%	0	-21%	1%	10%
O=C(Nc1ccccc1)Nc1nc(-c2ccc(F)cc2)cs1	4.1µM*	17%	-7	4.1µM*	1%	8%
Cc1ccc(/C=N\NC(=O)c2cncc(Br)c2)o1	-4%	9%	-11	-5%	-6%	-1%
CC[C@]12c3[nH]c4ccc(OC)cc4c3CCN1C(=O)C(CC(=O)NCc1ccc(OC)c(OC)c1)C[C@@H]2C(=O)N1CCN(C(=O)C2CC2)CC1 (some centres not stated)	-15%	15%	-5	-22%	6%	5%
COCCNC(=O)C1(C)CCN(Cc2ccc3ccccc3c2Br)C1 (configuration not stated)	10µM*	nt	35	29µM*	17%	-3%
Cn1c(COc2ccccc2O)[n+](C)c2ccccc21	-8%	2%	-22	8%	0%	0%
Cc1ccc(NC(=O)CCNC(=O)c2ccc(Br)cc2)cc1S(=O)(=O)N1CCOCC1	?	?	-16	-6%	-2%	3%
CCCC(=O)N1CCCC(c2nc(-c3cccs3)no2)C1 (configuration not stated)	26µM*	?	-14	?	7%	16%
O=P(c1ccccc1)(c1ccccc1)c1nc(-c2ccccc2)oc1N1CCOCC1	-28%	12%	-24	-25%	1%	-3%
CCCCCCCc1ccc(C2NC(=S)NC3=C2C(=O)c2ccccc23)cc1 (configuration not stated)	?	-1%	9	16µM*	3%	3%

Compound activity deposited in PubChem BioAssay by National Center for Advancing Translational Sciences (NCATS).
